In ChEMBL document CHEMBL1157539, “Thousands of chemical starting points for antimalarial lead identification” (Nature, 2010):

Key:
Type in all cases: functional
Plasmodium falciparum [1] = assay: GSK_TCMDC: Inhibition of Plasmodium falciparum 3D7 in whole red blood cells, using parasite LDH activity as an index of growth. Test compounds present at 2uM
Plasmodium falciparum [2] = assay: GSK_TCMDC: Inhibition of Plasmodium falciparum Dd2 in whole red blood cells, using parasite LDH activity as an index of growth. Test compounds present at 2uM
HepG2 = assay: GSK_TCMDC: Percent inhibition of human HepG2 cell line. Test compounds present at 10uM.

Structure (SMILES): Cl.N=C(N)Nc1ccc(OCCCCCOc2ccc(NC(=N)N)cc2Br)c(Br)c1
- Inhibition (Plasmodium falciparum [1]): 92%
- Inhibition (Plasmodium falciparum [2]): 95%
- Inhibition (HepG2): 27%

Structure (SMILES): O=C(Nc1ccc(CN2CCN(S(=O)(=O)c3ccc(Cl)s3)CC2)cc1)c1cccs1.O=C(O)C(F)(F)F
- Inhibition (Plasmodium falciparum [1]): 92%
- Inhibition (Plasmodium falciparum [2]): 87%
- Inhibition (HepG2): 14%

Structure (SMILES): COc1ccc2nccc([C@@H](O)CN3CCC(NCc4cc5ccccc5[nH]4)CC3)c2c1.CS(=O)(=O)O
- Inhibition (Plasmodium falciparum [1]): 92%
- Inhibition (Plasmodium falciparum [2]): 41%
- Inhibition (HepG2): 75%

Structure (SMILES): COc1ccc(CCNCCCCCCNCCCc2ccc(Cl)cc2)cc1OC.Cl
- Inhibition (Plasmodium falciparum [1]): 96%
- Inhibition (Plasmodium falciparum [2]): 2%
- Inhibition (HepG2): 36%

Structure (SMILES): CCOC(=O)c1c(-c2ccccc2)nc2c(sc3ccccc32)c1O
- Inhibition (Plasmodium falciparum [1]): 97%
- Inhibition (Plasmodium falciparum [2]): 65%
- Inhibition (HepG2): 2%

Structure (SMILES): O=C(Nc1ccccc1)OCCOc1ccc(CC2SC(=O)NC2=O)cc1 (stereo not drawn)
- Inhibition (Plasmodium falciparum [1]): 100%
- Inhibition (Plasmodium falciparum [2]): 0%
- Inhibition (HepG2): 1%

Structure (SMILES): O=C(NCCCNc1nc2ccccc2[nH]1)c1cccc(OC(F)(F)F)c1
- Inhibition (Plasmodium falciparum [1]): 100%
- Inhibition (Plasmodium falciparum [2]): 27%
- Inhibition (HepG2): 12%

Structure (SMILES): COc1ccc(CNCc2ccc(-c3cccc(-c4nc5cc(C(F)(F)F)ccc5[nH]4)c3)cc2)cc1.O=C(O)C(F)(F)F
- Inhibition (Plasmodium falciparum [1]): 100%
- Inhibition (Plasmodium falciparum [2]): 100%
- Inhibition (HepG2): 59%

Structure (SMILES): CCOc1ccc2nc(N(CCCn3ccnc3)C(=O)C=Cc3cccs3)sc2c1.Cl
- Inhibition (Plasmodium falciparum [1]): 97%
- Inhibition (Plasmodium falciparum [2]): 97%
- Inhibition (HepG2): 0%

Structure (SMILES): O=C(Nc1ccc(N2CCCN(Cc3cccc(F)c3)CC2)cc1)c1cccs1.O=C(O)C(F)(F)F
- Inhibition (Plasmodium falciparum [1]): 96%
- Inhibition (Plasmodium falciparum [2]): 96%
- Inhibition (HepG2): 2%

Structure (SMILES): COc1ccc(-c2nc(-c3ccc([N+](=O)[O-])cc3)no2)cc1OC
- Inhibition (Plasmodium falciparum [1]): 96%
- Inhibition (Plasmodium falciparum [2]): 0%
- Inhibition (HepG2): 14%
